Structures are written as SMILES. Inconclusive results are not listed. Entries that show only a call come without a potency. Activity calls are given as the source filed them. Calls come from the whole dose curve; as a rule, active = well fitted inhibition curve with a large enough effect; inconclusive = small, poorly fitted or top-dose-only effect; inactive = flat fitted curve, though single readings scatter.

For the assay, the target named is Aldehyde dehydrogenase, mitochondrial (Homo sapiens) (UniProt P05091). Put plainly: qHTS for Inhibitors of the Aldehyde Dehydrogenase Family (ALDH2) Primary screen (AID 2061308). Note: nearly all actives have a fitted effect of over 55% in size. To be noted: ALDH2 enzyme inhibition qHTS, 1536-well; series mostly up to 56 µM. (In qHTS, concentration-response curves come from the screen itself.)
As to `CC(=O)c1ccc(O[C@@H]2O[C@H](CO)[C@@H](O)[C@H](O)[C@H]2O)cc1`, the Potency entry was “inactive”. As for `CCCCNc1nc(C)nc2c1nc(-c1ccccc1)n2CCN1CCCCC1`, the entry is “inactive”; as for `COc1cc(C2Nc3ccccc3C(=O)N2Cc2ccccc2)ccc1OCc1ccc(NC(C)=O)cc1` (stereo not given), “inactive”. For the compound `Cc1cccc(-n2cnc3cc(C(=O)N4CCCCCC4)ccc32)c1`, the Potency result was “inactive”. As for `COc1ccc(-c2csc3ncnc(Sc4nnnn4C)c23)cc1`, the entry is “inactive”. As for `Cc1ccc(C(=O)N2CCc3cc(-c4nc(NC(=O)Cc5ccc6c(c5)OCO6)sc4C)ccc32)cc1`, the entry is “inactive”; as for `CCC(=O)NC(C)c1cc(Cl)c2cccnc2c1O` (stereo not given), “inactive”; as for `O=C(Nc1nc(-c2ccccc2)cs1)c1ccccc1`, “inactive”. The value for `Cc1ccc(OCCn2c(CCNC(=O)/C=C/c3ccccc3)nc3ccccc32)cc1` was “inactive”; that for `Cc1ccc(CCCn2c(CCNC(=O)C3CCCCC3)nc3ccccc32)cc1` was “inactive”.

Consider `FC(F)(F)c1cc(-c2nc3ccccc3s2)cc(C(F)(F)F)c1`, for which the Potency entry is “inactive”. The value for `Cc1cc(C)nc(NC(=S)N2CCN(c3cc(Cl)c(Cl)cc3Cl)CC2)c1` was “inactive”; that for `COC(=O)c1cncc(NC(=O)c2cccs2)c1` was “inactive”.

For `O=C(O)C1CCC(C(=O)Nc2ccc([S+](=O)([O-])Nc3nccs3)cc2)CC1` (stereo not given), the Potency result was “inactive”. The value for `CC(=O)Oc1ccc(C2(c3ccc(OC(C)=O)cc3)Oc3ccccc3NC2=O)cc1` was “inactive”; that for `O=C1c2ccccc2NC(c2ccccc2O)N1Cc1ccccc1` (stereo not given) was “inactive”; that for `COc1cccc(C2c3c(ncn(-c4ccccc4Cl)c3=N)Oc3ccc4ccccc4c32)c1` (stereo not given) was “inactive”.

As for `Cc1cc(F)ccc1S(=O)(=O)Nc1cnccc1C(=O)Nc1nc(-c2ccccc2)cs1`, the Potency result was “inactive”. As for `Cc1noc(C)c1-c1ccc2ncnc(NCC3CCCCN3C)c2c1` (stereo not given), the entry is “inactive”. With `Cc1ccc(-c2nnc(N3CCC(C(N)=O)CC3)s2)cc1`, the Potency result is “inactive”. The value for `COc1cc(O)c(C(CC(=O)N2CCCCC2)c2ccc3c(c2)OCO3)c(OC)c1` (stereo not given) was “inactive”; that for `NC(=O)C1CCN(c2cc(-c3ccc4c(c3)OCCCO4)ncn2)CC1` was “inactive”. As for `Fc1cc(Nc2nc(-c3ccncc3)nc3ccccc23)ccc1-n1cncn1`, the entry is “inactive”; as for `CC(=O)Nc1sc2c(c1-c1cccc(N(C)C)c1)CCNC2`, “inactive”. The value for `O=[S+]([O-])(Nc1nccs1)c1ccc(NCc2cc(Cl)cc(Br)c2O)cc1` was “inactive”; that for `O=S(=O)(Nc1nc(CN2CCOCC2)nc2sc3c(c12)CCCC3)c1ccc2ccccc2c1` was “inactive”; that for `COc1ccc([S+](=O)([O-])N2CCCN([S+](=O)([O-])c3ccc(OC)c(NC(C)=O)c3)CC2)cc1NC(C)=O` was “inactive”. Turning to `CCCCc1ccc(-c2ccc(=O)n(CC(=O)NCCc3ccccc3)n2)cc1`, the Potency result was “inactive”. As for `COc1cc(N2CCN(C(=S)Nc3cc(C)cc(C)n3)CC2)cc(C(F)(F)F)c1`, the entry is “inactive”; as for `COc1ccccc1-c1csc2ncnc(Sc3nnnn3C)c12`, “inactive”; as for `O=C(COC(=O)CNC(=O)c1ccccc1Cl)Nc1cc(C(F)(F)F)ccc1Cl`, “inactive”.

As to `COc1ccc(NC(=O)CN2C(=O)N/C(=C\c3cccn3-c3ccc(C(=O)NC#N)cc3)C2=O)cc1`, the Potency entry is “inactive”. For `Cc1cc(C)nc(NC(=S)N2CCN(c3ccc4occc4c3)CC2)c1`, the Potency entry was “inactive”. As for `O=C1CCc2cc(S(=O)(=O)Nc3cccc(F)c3)ccc2N1`, the entry is “inactive”; as for `O=C1CCCC2=C1C(c1ccc(F)cc1)N=C(Nc1nc3ccccc3o1)N2` (stereo not given), “inactive”; as for `Cc1ccc(S(=O)(=O)Nc2cnccc2C(=O)Nc2ccc(C#N)cc2)cc1`, “inactive”. The value for `Cc1cc(-c2cc(O)ccc2Cl)cc2nnc(Nc3ccc(OCCN4CCCC4)cc3)nc12` was “inactive”; that for `COc1nccc(-c2nc(Nc3ccc(F)c(F)c3)c3ccccc3n2)c1OC` was “inactive”; that for `COc1cccc(C2c3c(ncn(-c4cccc(Cl)c4)c3=N)Oc3ccc4ccccc4c32)c1` (stereo not given) was “inactive”.

Consider `COc1ccc(C2N=C(Nc3nc4ccccc4o3)NC3=C2C(=O)CCC3)cc1` (stereo not given), for which the Potency entry is “inactive”.

The values are drawn from PubChem BioAssay (NCATS).
